Source: ChEMBL document CHEMBL1961873, “Compounds: GSK PKIS; Assays: Nanosyn kinase panel” (2012)

Columns and labels:
[1] = target: T1, Tyrosine-protein kinase receptor TYRO3 (Homo sapiens) (UniProt Q06418); conditions: at 1 µM
T1 sequence (whole entry): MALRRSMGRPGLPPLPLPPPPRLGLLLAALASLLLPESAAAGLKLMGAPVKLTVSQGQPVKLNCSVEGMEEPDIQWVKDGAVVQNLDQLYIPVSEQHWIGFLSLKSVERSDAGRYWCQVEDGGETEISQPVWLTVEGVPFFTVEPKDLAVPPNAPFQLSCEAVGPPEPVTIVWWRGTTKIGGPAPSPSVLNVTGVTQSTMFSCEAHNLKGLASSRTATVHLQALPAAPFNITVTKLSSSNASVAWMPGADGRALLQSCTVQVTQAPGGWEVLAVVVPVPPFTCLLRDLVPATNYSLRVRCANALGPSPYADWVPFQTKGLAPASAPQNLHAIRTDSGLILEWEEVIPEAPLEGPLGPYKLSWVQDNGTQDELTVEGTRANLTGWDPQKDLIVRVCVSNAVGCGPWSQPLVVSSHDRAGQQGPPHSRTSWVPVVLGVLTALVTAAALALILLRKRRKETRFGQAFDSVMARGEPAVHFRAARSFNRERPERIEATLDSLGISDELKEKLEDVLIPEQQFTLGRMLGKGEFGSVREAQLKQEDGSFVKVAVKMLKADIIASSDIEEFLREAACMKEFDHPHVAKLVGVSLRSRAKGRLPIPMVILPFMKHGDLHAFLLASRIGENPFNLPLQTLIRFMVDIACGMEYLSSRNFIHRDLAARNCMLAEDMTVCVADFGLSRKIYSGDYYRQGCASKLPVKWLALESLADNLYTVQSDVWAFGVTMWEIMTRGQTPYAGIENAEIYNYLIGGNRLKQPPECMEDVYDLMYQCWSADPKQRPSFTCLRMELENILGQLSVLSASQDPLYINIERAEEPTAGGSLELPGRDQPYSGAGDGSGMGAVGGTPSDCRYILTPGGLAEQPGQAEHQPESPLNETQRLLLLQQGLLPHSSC

[2] = target: Tyrosine-protein kinase Yes (Homo sapiens) (UniProt P07947); conditions: at 0.1 µM
[3] = target: Tyrosine-protein kinase Yes (Homo sapiens) (UniProt P07947); conditions: at 1 µM
[4] = target: T2, Tyrosine-protein kinase ZAP-70 (Homo sapiens) (UniProt P43403); conditions: at 0.1 µM
T2 sequence (whole entry): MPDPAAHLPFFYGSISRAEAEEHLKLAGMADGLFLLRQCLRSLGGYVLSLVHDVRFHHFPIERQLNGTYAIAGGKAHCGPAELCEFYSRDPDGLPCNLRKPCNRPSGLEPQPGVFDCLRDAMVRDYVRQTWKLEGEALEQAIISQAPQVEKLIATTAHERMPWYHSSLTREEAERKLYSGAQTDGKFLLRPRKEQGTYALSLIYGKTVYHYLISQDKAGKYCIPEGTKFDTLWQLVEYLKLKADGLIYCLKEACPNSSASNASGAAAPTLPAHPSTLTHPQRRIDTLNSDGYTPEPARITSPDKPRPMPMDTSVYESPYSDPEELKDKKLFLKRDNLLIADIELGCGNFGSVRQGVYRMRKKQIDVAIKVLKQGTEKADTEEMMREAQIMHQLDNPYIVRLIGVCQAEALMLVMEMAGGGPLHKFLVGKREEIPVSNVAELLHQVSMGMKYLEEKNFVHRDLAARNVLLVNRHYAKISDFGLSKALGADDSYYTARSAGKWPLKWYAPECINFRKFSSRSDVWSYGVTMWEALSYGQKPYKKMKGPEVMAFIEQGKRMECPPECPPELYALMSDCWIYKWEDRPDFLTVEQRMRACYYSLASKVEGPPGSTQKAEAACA

[5] = target: T2, Tyrosine-protein kinase ZAP-70 (Homo sapiens); conditions: at 1 µM
[6] = target: Serine/threonine-protein kinase B-raf (Homo sapiens) (UniProt P15056); conditions: at 0.1 µM
[7] = target: Serine/threonine-protein kinase B-raf (Homo sapiens) (UniProt P15056); conditions: at 1 µM
[8] = test system: Serine/threonine-protein kinase B-raf (Homo sapiens), P15056 [V600E]; conditions: at 0.1 µM
[9] = test system: Serine/threonine-protein kinase B-raf (Homo sapiens), P15056 [V600E]; conditions: at 1 µM
[10] = target: RAF proto-oncogene serine/threonine-protein kinase (Homo sapiens) (UniProt P04049); conditions: at 0.1 µM
[11] = target: RAF proto-oncogene serine/threonine-protein kinase (Homo sapiens) (UniProt P04049); conditions: at 1 µM
[12] = target: T3, Interleukin-1 receptor-associated kinase 4 (Homo sapiens) (UniProt Q9NWZ3); conditions: at 0.1 µM
T3 sequence (whole entry): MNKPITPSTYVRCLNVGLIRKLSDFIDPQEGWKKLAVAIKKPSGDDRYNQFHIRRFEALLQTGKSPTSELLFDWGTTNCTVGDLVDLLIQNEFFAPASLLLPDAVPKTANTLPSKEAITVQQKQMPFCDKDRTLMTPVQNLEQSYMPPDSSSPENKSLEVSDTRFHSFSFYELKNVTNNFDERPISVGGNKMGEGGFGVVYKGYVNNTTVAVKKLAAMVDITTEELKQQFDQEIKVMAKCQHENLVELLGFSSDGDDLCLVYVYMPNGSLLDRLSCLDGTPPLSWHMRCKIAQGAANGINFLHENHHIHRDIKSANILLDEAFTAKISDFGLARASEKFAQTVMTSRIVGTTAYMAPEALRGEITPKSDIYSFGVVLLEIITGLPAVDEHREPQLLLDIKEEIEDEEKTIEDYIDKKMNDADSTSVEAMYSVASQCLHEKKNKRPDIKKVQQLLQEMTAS

[13] = target: T3, Interleukin-1 receptor-associated kinase 4 (Homo sapiens); conditions: at 1 µM
[14] = target: Leucine-rich repeat serine/threonine-protein kinase 2 (Homo sapiens) (UniProt Q5S007); conditions: at 0.1 µM
[15] = target: Leucine-rich repeat serine/threonine-protein kinase 2 (Homo sapiens) (UniProt Q5S007); conditions: at 1 µM
[16] = test system: Leucine-rich repeat serine/threonine-protein kinase 2 (Homo sapiens), Q5S007 [G2019S]; conditions: at 0.1 µM
[17] = test system: Leucine-rich repeat serine/threonine-protein kinase 2 (Homo sapiens), Q5S007 [G2019S]; conditions: at 1 µM

Chain of Leucine-rich repeat serine/threonine-protein kinase 2 (Homo sapiens), Q5S007 [G2019S] (Q5S007 whole entry G2019S): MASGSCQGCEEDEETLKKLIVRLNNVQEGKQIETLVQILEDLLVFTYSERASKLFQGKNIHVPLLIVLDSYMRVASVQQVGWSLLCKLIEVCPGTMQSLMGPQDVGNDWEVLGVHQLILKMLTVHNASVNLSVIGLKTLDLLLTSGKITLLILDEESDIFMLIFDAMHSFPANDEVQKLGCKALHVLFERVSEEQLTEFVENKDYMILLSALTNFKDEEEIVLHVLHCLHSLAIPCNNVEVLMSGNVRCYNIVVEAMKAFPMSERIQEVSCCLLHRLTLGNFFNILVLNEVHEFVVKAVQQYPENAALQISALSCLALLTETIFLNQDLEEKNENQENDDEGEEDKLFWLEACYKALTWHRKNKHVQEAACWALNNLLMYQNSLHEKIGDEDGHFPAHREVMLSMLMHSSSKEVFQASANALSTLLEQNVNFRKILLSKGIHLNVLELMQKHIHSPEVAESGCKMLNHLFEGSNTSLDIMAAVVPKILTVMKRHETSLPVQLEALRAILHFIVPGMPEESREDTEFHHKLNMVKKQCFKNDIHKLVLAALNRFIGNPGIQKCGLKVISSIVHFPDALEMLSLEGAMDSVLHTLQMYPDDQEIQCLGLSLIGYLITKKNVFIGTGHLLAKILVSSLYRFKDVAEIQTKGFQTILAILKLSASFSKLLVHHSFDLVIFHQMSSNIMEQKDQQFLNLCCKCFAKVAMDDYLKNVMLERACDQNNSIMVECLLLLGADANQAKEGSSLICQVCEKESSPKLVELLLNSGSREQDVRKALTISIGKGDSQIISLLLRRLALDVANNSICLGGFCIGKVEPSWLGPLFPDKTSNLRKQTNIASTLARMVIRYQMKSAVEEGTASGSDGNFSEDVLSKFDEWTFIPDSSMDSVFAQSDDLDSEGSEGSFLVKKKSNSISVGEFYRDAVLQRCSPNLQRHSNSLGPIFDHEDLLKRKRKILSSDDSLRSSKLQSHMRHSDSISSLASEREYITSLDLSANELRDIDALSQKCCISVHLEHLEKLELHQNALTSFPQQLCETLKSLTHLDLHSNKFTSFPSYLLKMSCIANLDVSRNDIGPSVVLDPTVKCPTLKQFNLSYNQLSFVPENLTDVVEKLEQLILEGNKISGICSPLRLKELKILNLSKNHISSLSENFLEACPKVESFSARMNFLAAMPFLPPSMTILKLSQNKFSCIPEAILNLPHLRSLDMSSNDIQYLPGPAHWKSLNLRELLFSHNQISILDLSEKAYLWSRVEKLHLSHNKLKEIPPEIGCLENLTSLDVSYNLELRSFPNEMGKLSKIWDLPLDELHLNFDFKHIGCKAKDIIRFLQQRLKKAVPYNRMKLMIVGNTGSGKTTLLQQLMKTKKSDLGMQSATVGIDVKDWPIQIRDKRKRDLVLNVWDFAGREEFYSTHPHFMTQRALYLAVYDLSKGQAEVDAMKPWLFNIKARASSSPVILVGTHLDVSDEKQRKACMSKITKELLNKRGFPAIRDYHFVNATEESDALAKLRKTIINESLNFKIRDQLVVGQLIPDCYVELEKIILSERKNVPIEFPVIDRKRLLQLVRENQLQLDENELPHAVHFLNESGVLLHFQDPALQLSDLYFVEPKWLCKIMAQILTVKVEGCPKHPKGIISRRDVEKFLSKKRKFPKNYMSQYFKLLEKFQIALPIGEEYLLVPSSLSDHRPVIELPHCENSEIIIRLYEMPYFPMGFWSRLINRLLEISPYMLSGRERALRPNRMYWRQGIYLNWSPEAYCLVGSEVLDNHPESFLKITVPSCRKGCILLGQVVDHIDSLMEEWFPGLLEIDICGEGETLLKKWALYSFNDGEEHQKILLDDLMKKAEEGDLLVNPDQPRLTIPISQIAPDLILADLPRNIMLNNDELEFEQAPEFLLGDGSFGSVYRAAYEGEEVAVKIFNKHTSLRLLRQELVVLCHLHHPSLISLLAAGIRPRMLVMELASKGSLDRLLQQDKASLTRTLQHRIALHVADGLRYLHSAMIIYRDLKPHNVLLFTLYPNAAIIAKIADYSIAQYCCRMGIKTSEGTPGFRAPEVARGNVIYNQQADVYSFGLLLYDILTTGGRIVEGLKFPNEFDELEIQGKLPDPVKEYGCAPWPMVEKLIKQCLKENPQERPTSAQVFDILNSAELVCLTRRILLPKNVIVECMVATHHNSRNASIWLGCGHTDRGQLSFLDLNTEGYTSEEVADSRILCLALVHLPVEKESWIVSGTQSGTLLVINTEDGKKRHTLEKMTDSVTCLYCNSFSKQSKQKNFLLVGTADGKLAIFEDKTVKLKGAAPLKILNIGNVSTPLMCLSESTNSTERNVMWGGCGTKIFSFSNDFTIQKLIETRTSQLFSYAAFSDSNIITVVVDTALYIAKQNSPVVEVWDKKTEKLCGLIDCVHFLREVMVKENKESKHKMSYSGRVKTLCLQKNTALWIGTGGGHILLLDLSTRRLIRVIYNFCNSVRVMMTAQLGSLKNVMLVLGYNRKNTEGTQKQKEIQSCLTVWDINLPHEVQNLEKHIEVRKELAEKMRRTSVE
Chain of Leucine-rich repeat serine/threonine-protein kinase 2 (Homo sapiens) (Q5S007 whole entry): as the sequence (Q5S007 whole entry G2019S) above, with S2019G counted along it
Chain of Serine/threonine-protein kinase B-raf (Homo sapiens), P15056 [V600E] (P15056 whole entry V600E): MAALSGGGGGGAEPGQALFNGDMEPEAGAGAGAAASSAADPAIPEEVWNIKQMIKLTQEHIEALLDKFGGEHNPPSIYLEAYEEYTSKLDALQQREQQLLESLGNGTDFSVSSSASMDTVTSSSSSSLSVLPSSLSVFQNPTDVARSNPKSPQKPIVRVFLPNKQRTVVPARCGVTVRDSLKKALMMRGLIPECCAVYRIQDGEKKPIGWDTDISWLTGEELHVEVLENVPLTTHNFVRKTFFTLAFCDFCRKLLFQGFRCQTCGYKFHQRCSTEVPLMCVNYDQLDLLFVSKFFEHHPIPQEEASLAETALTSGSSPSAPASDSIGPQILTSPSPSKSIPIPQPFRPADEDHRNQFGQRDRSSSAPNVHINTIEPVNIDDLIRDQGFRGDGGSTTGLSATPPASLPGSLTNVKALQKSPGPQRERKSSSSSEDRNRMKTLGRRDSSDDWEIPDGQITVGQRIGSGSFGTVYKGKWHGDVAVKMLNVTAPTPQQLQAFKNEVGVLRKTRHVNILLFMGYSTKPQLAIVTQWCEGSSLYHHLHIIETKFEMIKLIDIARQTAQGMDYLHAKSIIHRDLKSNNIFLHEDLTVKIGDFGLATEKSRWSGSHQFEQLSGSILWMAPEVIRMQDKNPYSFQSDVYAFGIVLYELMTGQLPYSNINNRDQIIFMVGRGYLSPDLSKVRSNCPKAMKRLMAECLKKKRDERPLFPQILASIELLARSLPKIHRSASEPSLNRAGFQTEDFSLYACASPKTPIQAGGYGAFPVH
Chain of Serine/threonine-protein kinase B-raf (Homo sapiens) (P15056 whole entry): as the sequence (P15056 whole entry V600E) above, with E600V counted along it
Chain of Tyrosine-protein kinase Yes (Homo sapiens) (P07947 2-543 limits assumed): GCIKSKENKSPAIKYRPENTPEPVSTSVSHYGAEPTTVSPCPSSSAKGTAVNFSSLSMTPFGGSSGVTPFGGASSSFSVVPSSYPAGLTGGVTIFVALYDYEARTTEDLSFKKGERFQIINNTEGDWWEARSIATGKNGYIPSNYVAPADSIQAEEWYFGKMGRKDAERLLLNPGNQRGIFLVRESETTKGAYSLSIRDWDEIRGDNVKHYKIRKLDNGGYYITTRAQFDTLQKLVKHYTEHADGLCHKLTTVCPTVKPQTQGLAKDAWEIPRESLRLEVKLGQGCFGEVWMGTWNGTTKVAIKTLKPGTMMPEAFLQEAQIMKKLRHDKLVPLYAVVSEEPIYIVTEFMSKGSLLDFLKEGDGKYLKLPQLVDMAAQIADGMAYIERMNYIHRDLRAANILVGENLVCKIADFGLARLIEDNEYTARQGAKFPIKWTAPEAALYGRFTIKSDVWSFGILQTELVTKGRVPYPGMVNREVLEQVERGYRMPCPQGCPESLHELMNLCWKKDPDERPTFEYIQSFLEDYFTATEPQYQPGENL
Chain of RAF proto-oncogene serine/threonine-protein kinase (Homo sapiens) (P04049 whole entry): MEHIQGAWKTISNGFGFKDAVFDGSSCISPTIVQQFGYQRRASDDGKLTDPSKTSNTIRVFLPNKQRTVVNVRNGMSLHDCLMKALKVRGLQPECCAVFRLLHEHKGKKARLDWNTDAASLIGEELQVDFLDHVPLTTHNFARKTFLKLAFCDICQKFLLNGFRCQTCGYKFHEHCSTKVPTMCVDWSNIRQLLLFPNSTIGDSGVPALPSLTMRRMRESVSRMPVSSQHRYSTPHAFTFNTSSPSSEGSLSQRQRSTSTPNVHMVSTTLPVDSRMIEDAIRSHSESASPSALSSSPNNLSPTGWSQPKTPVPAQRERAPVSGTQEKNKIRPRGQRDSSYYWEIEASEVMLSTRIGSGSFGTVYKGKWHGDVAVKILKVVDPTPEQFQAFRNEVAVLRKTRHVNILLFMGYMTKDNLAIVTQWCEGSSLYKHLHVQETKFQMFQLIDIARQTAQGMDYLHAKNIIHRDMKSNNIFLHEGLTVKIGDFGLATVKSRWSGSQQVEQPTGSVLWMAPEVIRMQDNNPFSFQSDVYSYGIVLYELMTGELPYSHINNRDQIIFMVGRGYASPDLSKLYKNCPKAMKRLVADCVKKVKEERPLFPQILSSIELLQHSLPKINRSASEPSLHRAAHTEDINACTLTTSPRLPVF

| Structure (SMILES) | inhibition [1] | inhibition [2] | inhibition [3] | inhibition [4] | inhibition [5] | inhibition [6] | inhibition [7] | inhibition [8] | inhibition [9] | inhibition [10] | inhibition [11] | inhibition [12] | inhibition [13] | inhibition [14] | inhibition [15] | inhibition [16] | inhibition [17] |
| --- | --- | --- | --- | --- | --- | --- | --- | --- | --- | --- | --- | --- | --- | --- | --- | --- | --- |
| Cc1cc(O)cc(C)c1/C=C/c1cncc(C(=O)N(C)C)c1 | 2.81% | 0.44% | 1.22% | 1.81% | 2.36% | 3.04% | 3.56% | 4.11% | 3.14% | 6.23% | -5.4% | -1.62% | 2.21% | 4.81% | 7.82% | 3.29% | 7.6% |
| O=C1Nc2ccc(-c3cccnc3)cc2C1=Cc1cc(Br)c(O)c(Br)c1 | 9.95% | 2.64% | 5.79% | – | -8.3% | 8.77% | 18.3% | 8.84% | 18.1% | -2.68% | 21.8% | -1.88% | 4.22% | 23.2% | 22.3% | 47.2% | 61.3% |
| O=S(=O)(CCOCc1ccc(-c2ccc3ncnc(Nc4ccc(OCc5cccc(F)c5)c(Cl)c4)c3c2)o1)c1ccccc1 | -0.33% | -1.93% | 2.61% | -5.44% | 0.81% | 2.33% | 3.21% | 2.43% | 3.05% | -0.94% | -1.29% | 0.22% | 0.93% | 4.19% | 9.06% | 6.55% | 10.3% |
| COC(=O)c1cncc(/C=C/c2c(C)cc(O)cc2C)c1 | 7.16% | 4.43% | 18.8% | 2.93% | -0.01% | 6.07% | 9.71% | 5.41% | 8.24% | 1.93% | -7.11% | -4.61% | 1.8% | 1.53% | 6.87% | 2.83% | 9.71% |
| COc1cccc(-n2ncc3c(N/N=C/c4ccc(S(C)(=O)=O)cc4)ncnc32)c1 | 22.4% | 31.9% | 57.4% | -3.44% | 1.31% | 7.5% | 16.4% | 8.25% | 20.2% | -3.03% | -5.96% | -3.29% | 1.12% | -1.93% | -1.56% | 2.72% | 6.75% |
| CN1CCN(C(=O)c2ccc(NC(=O)Nc3ccc(N(C)c4ccnc(Nc5ccc(CS(C)(=O)=O)cc5)n4)cc3)cc2)CC1 | 21.9% | 2.29% | 16.2% | 2.02% | 5.2% | 2.69% | 14.5% | 3.84% | 11.8% | 2.58% | -0.88% | 0.32% | 0.52% | 13.7% | 21.2% | 15.2% | 50.9% |
| Cc1nc(-c2ccccc2)n2nc(NCCCN3CCOCC3)ncc12 | 2.63% | 0.53% | 6.58% | 0.35% | 0.63% | 3.54% | 7.13% | 4.13% | 4.57% | 8.88% | 3.81% | 1.72% | 1.58% | 0.1% | 5.23% | 2.23% | 6.32% |
| COc1ccc(-c2nn3ncccc3c2-c2ccnc(Nc3cccc(C(F)(F)F)c3)n2)cc1 | 4.06% | 26.3% | 79.8% | -0.73% | 1.1% | 4.3% | 6.08% | 4.63% | 4.39% | -2.4% | -0.7% | 2.1% | 1.92% | 2.5% | 2.68% | 2.73% | -0.13% |
| CN(C)CCCn1c(-c2nonc2N)nc2cnccc21 | 1.97% | 0.2% | 0.44% | 1.32% | 0.96% | 5.59% | 6.07% | 5.51% | 5.34% | 7.16% | 1.81% | 4.22% | 1.99% | 3.63% | 2.14% | 2.04% | 2.51% |
| O=C(Nc1ccc(Oc2ccc3[nH]c(NC(=O)c4ccco4)nc3c2)cc1)Nc1cc(C(F)(F)F)ccc1F | 37.4% | 0.93% | 21.9% | – | -9.02% | 4.64% | 60.7% | 3.75% | 72.5% | -0.98% | 39.9% | -2.35% | 0.94% | 15.7% | 15.8% | 9.87% | 51.6% |
| NS(=O)(=O)c1ccc(N/N=C2\C(=O)Nc3ccc(Cl)cc32)cc1 | 5.46% | 1.72% | 3.69% | 1.01% | 3.02% | 4.45% | 4.35% | 5.27% | 4.36% | -0.52% | -2.46% | 1.38% | 1.48% | 3.85% | 14.7% | 10.2% | 49.5% |
| Oc1cccc(-c2nc(-c3ccccc3)[nH]c2-c2ccncc2)c1 | 9.74% | 4.12% | 21.9% | 3.06% | 3.35% | 14.5% | 30% | 12.8% | 28.9% | 1.16% | 12.2% | -4.12% | 2.23% | 4.13% | 8.56% | 4.27% | 8.9% |
| NS(=O)(=O)c1ccc(-c2cc3ccncc3cc2OCc2ccccc2)cc1 | 4.23% | 3.11% | 3.16% | 0.37% | -0.77% | 4.65% | 6.35% | 5.61% | 4.49% | 2.9% | 1.99% | -1.18% | 1.31% | 2.38% | 7.53% | 1.82% | 8.17% |
| COc1cc2ncnc(Nc3ccc(C)c(O)c3)c2cc1OC | 34.5% | 8.25% | 42% | 3.61% | 1.79% | 8.83% | 10% | 7.72% | 9.15% | 1.3% | -1.36% | 4.09% | 2.62% | 1.75% | 8.77% | 4.67% | 18.3% |
| CN(c1ccc(NC(=O)Nc2ccc(OC(F)(F)F)cc2)cc1)c1ccnc(Nc2cccc(S(N)(=O)=O)c2)n1 | 27.2% | 15.5% | 65.2% | -0.16% | 3.87% | 5.02% | 22.7% | 4.82% | 18% | -2.25% | -4.06% | 1.26% | 2.86% | 4.25% | 27.6% | 3.86% | 17.2% |
